This is one part of a sample in which hits are shown more often than they occur.
Tgondii IFNg: T. gondii growth inhibition with IFN-gamma, primary screen, cell-based; activity change, negative = inhibition, % (test concentration not listed); Toxoplasma gondii growth in IFN-gamma-treated host cells; hits give low values; 69,000 compounds, 3.8% hits; AID 1259416, 2018; in the data active = activity change below about -70%, passing the limit was not always enough;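 note: host cells are HeLa cells infected with Toxoplasma gondii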
* hit, by the source's call; i = inactive; ! = a repeat was not active.

SMILES	Tgondii IFNg
CCN(CC)C(=O)c1nc(-c2ccc(C)cc2)n2c1CCCCC2	-32
CC(C)(C)Nc1ncnc2c1cnn2-c1ccc(Cl)cc1	-46
Cn1nc(C(=O)NCc2cn3c(n2)SCC3)c2c1CCCC2	3
COc1ncccc1-c1nn(C)c2ccc(C)cc12	7
CCN1c2cc(C)ccc2-n2cccc2C12CCN(C(=O)Nc1ccccc1OC)CC2	-88*
Cc1ccc(OCC(=O)NCCc2sc(-c3ccc(Cl)cc3)nc2C)cc1	-76*
CCCCOC(=O)c1ccc(NC(=O)CSc2nnnn2C2CCCCC2)cc1	13
CCn1c(C)cc(C)c(C(=O)NCc2cccnc2N2CCN(C)CC2)c1=O	4
Cc1cc(OC(C(=O)O)c2ccccc2)c2c(C)c(Cc3ccccc3)c(=O)oc2c1 (stereo not given)	8
CCN(CC)c1ncnc2c1cnn2CC(=O)NCc1cccc(C(F)(F)F)c1	146
COc1ccc(/C=C2\CC/C(=C\c3ccc(OC)c(OC)c3)C2=O)cc1OC	7
c1csc(-c2nc3ccc4ccccc4c3c3c2CCC3)c1	121
Cc1cnn(Cc2nc(-c3ccc(NC(=O)c4ccccc4F)cc3)oc2C)c1	4
COc1cccc(-c2nc3c(s2)CN(S(=O)(=O)c2ccc(C)c(C)c2)CC3)c1	-104*
Cn1ccnc1-c1nc(NCCN2CCOCC2)ncc1-c1cccs1	5
CCc1ncc(-c2c(-c3ccccc3)ncn2Cc2ccccc2F)cn1	21
NC(=O)C1(N2CCOCC2)CCN(CC(=O)N2CCN(c3ccccn3)CC2)CC1	3
CCc1cccc(NC(=O)COc2nc(CC)nc3ccccc23)c1	-11
C=CC(=O)Nc1cc2c(Nc3ccc(F)c(Cl)c3)ncnc2cc1OCCCN1CCOCC1	-4
Cc1onc(-c2ccccc2)c1NC(=O)Nc1ccc(-n2ccc(C(F)(F)F)n2)cc1	-13
O=C(Nc1ccc(NS(=O)(=O)c2ccc(Oc3ccccc3)cc2)cc1)c1ccccc1	4
CN(C)Cc1c(C(=O)NCCOc2ccc(C(=O)NO)cc2)oc2ccccc12	-74*
Cc1ccc(CN2CCCN(C)C3(CCN(C)CC3)C2)c(Cl)c1Cl	0
CCc1nc(SCc2nnc(-c3ccc(C)cc3)o2)c2c(C)c(C)sc2n1	-32
COc1ccc(CCC(=O)N2CCC3(CC2)Nc2cc(F)ccc2-n2cccc23)cc1	-75*
SMILES	Tgondii IFNg
NC(=NCCCCCCN=C(N)/N=C(\N)Nc1ccc(Cl)cc1)/N=C(\N)Nc1ccc(Cl)cc1	-82*
COc1ccccc1NC(=O)N1C[C@@H](O)COC[C@H]2O[C@H](CC(=O)N3CCC(Cc4ccccc4)CC3)CC[C@@H]21	-9
O=C(NCC1COc2ccccc2O1)Nc1csc2ccccc12 (stereo not given)	-90*
Cc1nc(-c2ccccn2)nc(N(C)c2ccccc2)c1Cl	-101*
Cc1[nH]c(-c2ccc(F)cc2)nc1C(=O)O	-34
COCCN1CCc2cc(C(=O)O)c(-c3ccnn3C)nc2CC1	381
O=C(c1cc(-c2ccn(C3CCCC3)n2)n2ccccc12)N1CCC(O)CC1	-51
COC(=O)CC(=O)c1cnc2sccn2c1=O	-20
O=C(Cc1ccc(F)cc1F)NCc1cnn2ccccc12	97
CCOc1ccc(-c2nc(Cn3nnc(C(=O)Nc4ccc(F)c(F)c4)c3C)c(C)o2)cc1	22
CCCNc1c(C(=O)OC)c(=O)[nH]c2c(Cl)cccc12	-13
CN1CCCN=C1COC(=O)C(O)(c1ccccc1)C1CCCCC1 (stereo not given)	-74*!
CCCc1nc(CN(CC)C(=O)C2=CC(=O)CC(C)(C)O2)no1	51
Cc1nc2c(C)cccc2cc1C(=O)Nc1cccc(C(=O)N2CCCCC2)c1	25
CC(C)C[C@H](NC(=O)[C@@H](NC(=O)c1cccc(-c2ccccc2)n1)[C@@H](C)O)B(O)O	-64
Cc1ccc(O)c(CN(Cc2cccnc2)Cc2ccc3c(c2)OCO3)n1	-25
COc1ccccc1-c1ccc2c(c1)[C@H]1[C@H](CCN1C(=O)C1CCC1)[C@H](CO)N2	-71*
Cc1oc(-c2ccc(C(=O)NCc3ccc(OC(C)C)cc3)cc2)nc1CN1CCc2ccccc21	-88*
CCCCN(C)C(=O)c1cc2cccnc2n(Cc2ccccc2)c1=O	20
O=C(Nc1cnn(-c2ncncc2N2CCCCC2)c1)C1CCCC1	-33
COCCN1C(=O)CCc2cc(NC(=O)c3ccc(Cl)s3)ccc21	-78*
CCOc1ccccc1CN(C)Cc1cc(-c2ccncc2)no1	21
CSc1cccc(NC(=S)NCc2ccc(F)cc2)c1	61
Cc1nc(CCNC(=O)Cc2nc3ccc(Cl)cc3[nH]2)sc1C	131
Cn1cncc1CN1CC[C@@H]2OCCN(S(C)(=O)=O)[C@@H]2C1	-7
SMILES	Tgondii IFNg
CCS(=O)(=O)N1CCC2(CC1)OC(=O)C(C)=C2C(=O)N1CCN(c2ccccc2)CC1	21
O=C1NCC[C@@]12CN(S(=O)(=O)C1CC1)C[C@H]2c1ccccc1	-44
COc1ccc2[nH]c(CN3CCCC(OCc4ccccn4)C3)c(C)c2c1 (stereo not given)	12
COc1ccc(-c2cc(=O)c3c(O)cc(O)cc3o2)cc1O	86
CC(C)n1cnc(C2CN(C(=O)c3ccccn3)c3ccc(C(=O)N4CCC(N(C)C)CC4)cc32)n1 (stereo not given)	-10
Cc1oc(-c2ccc(NC(=O)c3cccc(Cl)c3)cc2)nc1Cn1cccn1	-33
Cc1ccccc1NC(=O)Cn1c(=O)cc(C(=O)N2CCCCC2)c2ccccc21	6
C[C@@H]1CCCCO[C@@H](CN(C)Cc2ccncc2)[C@H](C)CN([C@@H](C)CO)C(=O)c2cc(NC(=O)Cc3ccccc3)ccc2O1	120
COC(=O)[C@@H](NCC(=O)Nc1ccc(C)cc1C)c1ccccc1	0
CC(=O)N1CCC2(CC1)OC(=O)C(C)=C2C(=O)NCCN(CC(C)C)CC(C)C	36
Fc1ccc(C2CCNCC2COc2ccc3c(c2)OCO3)cc1 (stereo not given)	-75*
COc1ccc(OC)c(C2CC(=O)Nc3sc4c(C)c(C#N)c(N)nc4c32)c1 (stereo not given)	-44
NCc1cn(CC2CCCN(C(=O)NC34CC5CC(CC(C5)C3)C4)C2)nn1 (stereo not given)	-1
OCc1ccc(CN2CCC(c3cc(-c4ccccc4Cl)n[nH]3)CC2)o1	-4
O=C(NCCc1csc(-c2cccc(F)c2)n1)c1ccccc1	-48
Cc1ccc2c(c1C)-n1cccc1C1(CCN(C(=O)CC3CCCC3)CC1)N2	-88*
COc1ccc(OC)c(S(=O)(=O)NCc2nc(-c3ccc(C)cc3)oc2C)c1	-87*
Cc1oc(-c2ccccc2)nc1Cc1noc(-c2ccccc2F)n1	127
COc1ccccc1NC(=O)N1C[C@H](O)COC[C@H]2O[C@H](CC(=O)N3CCC(Cc4ccccc4)CC3)CC[C@@H]21	-28
Cc1nc(-c2ccc(F)cc2)sc1CCNC(=O)c1ccccc1Br	-14
OC[C@H]1O[C@@H](n2cnc3c(NC4CCCC4)nc(Cl)nc32)[C@H](O)[C@@H]1O	-70
CCNC(=O)c1c2c(N3CCN(C)CC3)ncnc2n2ccccc12	35
CC(CCc1ccco1)NC(=O)c1cc(Cn2ccc3ccccc32)[nH]n1 (stereo not given)	17
